Cav3 T inh: Cav3.2 calcium influx blockers – cell-based, Fluo-4 calcium fluorescence, FDSS, MLSMR library, primary screen | B-score at 10 µM | Voltage-dependent T-type calcium channel subunit alpha-1H (Homo sapiens), O95180 | Cav3.2-expressing cells; active compounds read low | AID 449739, 2010 | 4% of 100,000 active;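 active means single-dose well whose peak fluorescence ratio is a statistical outlier from its plate by either plate-standardised score or position-corrected B-score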
CYP2C19 inh: blockers of cytochrome P450 2C19 activity – biochemical, luminescence, ADME assay, primary screen. CYP2C19 Supersomes, luciferin-H EGE luminescence, 30 min. P33261. inhibition, % at 5 µM. 21% of 96,000 active;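 active means CYP2C19 inhibition above a set limit at 5 µM in the primary screen, cut at about 50% in these data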;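 further: plate controls were negative control wells for no effect and 2.5 mM tranylcypromine positive control for full effect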
CYP2C19 act: human CYP2C19 activators, primary screen, biochemical, luminescence | 96,000 tested, under 10 active | Cytochrome P450 2C19 (Homo sapiens), P33261 | AID 1025, 2008 | activation factor at 5 µM | recombinant CYP2C19, luciferin-H EGE luminescence; active compounds read high; 0 = fully inhibited enzyme, 1 = untreated enzyme;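 active means activation factor of at least 2 at 5 µM in the primary screen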;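 further: 0 = wells with 2.5 mM tranylcypromine and 1 = vehicle-only wells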
CYP2C9 inhib: blockers of cytochrome P450 2C9 activity – biochemical, luminescence, ADME assay, primary screen; 20% of 96,000 active; CYP2C9 Supersomes, luciferin-H conversion; inhibition, % at 5 µM; AID 777, 2007; P11712;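 active means blocking of liver enzyme CYP2C9 beyond about 50% at 5 µM, limit read from the data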
CYP2C9 act: human CYP2C9 activators, primary screen, biochemical, luminescence; Cytochrome P450 2C9 (Homo sapiens), P11712; recombinant CYP2C9, luciferin-H conversion; active compounds read high; factor 1 = untreated enzyme, 0 = blocked; activation factor at 5 µM; 1.4% of 96,000 active;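 active means activation factor of 2 or more for CYP2C9 at a 5 µM dose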;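 further: 0 = sulfaphenazole-blocked wells and 1 = vehicle-only wells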
Active calls of the source: *; / = no result given. A selection: hits, their analogues and other compounds. The true share with any hit is near 27%.

SMILES | Cav3 T inh | CYP2C19 inh | CYP2C19 act | CYP2C9 inhib | CYP2C9 act
Cc1cc(Cl)ccc1OC(C)C(=O)N1CCCN(C(=O)C(C)Oc2ccc(Cl)cc2C)CC1 (stereo not drawn) | -5.42* | 22.5 | 0.8 | 2.1 | 1
Cc1cc(C)n(C(=O)CNC(=O)c2ccc3c(c2)OCCO3)n1 | 0.123 | 23.2 | 0.8 | -13.5 | 1.1
CCCCOC(=O)Nc1cccc(C(C)=O)c1 | 1 | 34.1 | 0.7 | 25.1 | 0.7
O=C(O)c1[nH]nc2c1COc1ccccc1-2 | -1.14 | -20.6 | 1.2 | -14.0 | 1.1
Cc1cccc(N2CCCn3c2nc2c3c(=O)n(CCN3CCOCC3)c(=O)n2C)c1 | -0.401 | 11.9 | 0.9 | 23.5 | 0.8
O=S(=O)(Nc1nc2ccccc2nc1NCCN1CCOCC1)c1cccc(Cl)c1 | -1.31 | 0.2 | 1 | 98.3* | 0
COc1ccc(C(=O)n2c(SC)nc3cc4c(cc32)OCCO4)cc1 | -3 | 24.0 | 0.8 | 53.6* | 0.5
CCOc1ccccc1N1CCN(c2nc3ccccc3nc2C(C#N)C(=O)OC)CC1 (stereo not drawn) | -7.62* | 34.6 | 0.7 | 49.1 | 0.5
O=C1CCSc2ccc(Cl)cc2N1Cc1ccc(Cl)cc1 | -4.54 | 19.5 | 0.8 | 23.7 | 0.8
CCOc1ccc(Cl)cc1S(=O)(=O)N1CCN(c2ccc(C)c(C)c2)CC1 | -5.41 | 99.9* | 0 | 59.5* | 0.4
Cn1c(=O)oc2cc(S(=O)(=O)N3CCC(C(=O)N4CCN(c5ccccc5)CC4)CC3)ccc21 | -0.758 | -8.8 | 1.1 | -31.2 | 1.3
COc1ccc(OC)c(S(=O)(=O)N2CCC(C(=O)NCCc3ccc(OC)c(OC)c3)CC2)c1 | 1.38 | 61.0* | 0.4 | 15.3 | 0.8
CC(C)OC(=O)/C(=C\C=C\c1ccccc1)NC(=O)c1ccccc1 | -0.143 | 8.8 | 0.9 | 9.2 | 0.9
O=C(CSc1ccc2ccccc2n1)c1ccc2c(c1)OCO2 | 0.138 | 27.7 | 0.7 | 32.8 | 0.7
Cn1c(-c2ccc(-c3ccccc3)cc2)c[nH]c1=S | 0.983 | 88.7* | 0.1 | 64.0* | 0.4
O=c1oc2ccccc2c(Nc2ccccc2)c1[N+](=O)[O-] | -0.369 | / | / | / | /
COC(=O)c1ccc(COC(=O)CNC(=O)c2ccco2)cc1 | 0.0939 | 11.5 | 0.9 | 14.3 | 0.9
FC(F)(F)c1cccc(Cn2nnnc2-c2cccc(C(F)(F)F)c2)c1 | -2.79 | 92.5* | 0.1 | 54.0* | 0.5
COc1ccc(S(=O)(=O)Cc2ccc(C(=O)NCc3cccs3)o2)cc1 | 1.79 | 27.3 | 0.7 | 60.3* | 0.4
Clc1ccc(-c2nnc3sc(Cc4cccs4)nn23)c(Cl)c1 | -0.422 | 86.6* | 0.1 | 78.5* | 0.2
N#Cc1cccc(-n2c(-c3ccccc3)nnc2-c2ccccc2)c1C#N | -0.971 | 89.0* | 0.1 | 89.4* | 0.1
NC(=O)c1ccc(-n2nnnc2SCc2ccc(F)cc2)cc1 | 0.171 | 74.7* | 0.3 | 20.3 | 0.8
COCCNC(=O)c1ccc(CS(=O)(=O)c2ccccc2)o1 | 0.592 | -7.0 | 1.1 | 4.5 | 1
Cc1cccc(N(C)C(=O)c2coc(=O)c3ccccc23)c1 | 0.102 | 19.2 | 0.8 | -82.6 | 1.8
NC1=NC[C@@H](Cc2ccc(O)cc2)N1CCCCC1CCCCC1 | -1.53 | / | / | / | /
SMILES | Cav3 T inh | CYP2C19 inh | CYP2C19 act | CYP2C9 inhib | CYP2C9 act
O=C(Nc1ccc2c(c1)OCO2)c1cccc(S(=O)(=O)N2CCCC2)c1 | 1.38 | 18.4 | 0.8 | 6.9 | 0.9
COc1ccc(-c2oc3ncnc(NCCCN4CCOCC4)c3c2-c2ccc(OC)cc2)cc1 | 0.0359 | 24.1 | 0.8 | 94.5* | 0.1
O=C(Cc1n[nH]c(=O)c2ccccc12)OCC(=O)c1ccc2c(c1)OCCO2 | 0.216 | 3.1 | 1 | 65.5* | 0.3
CCN(CC)C(=O)COc1ccc(-c2nnc(N3CCCCC3)c3ccccc23)cc1 | -2.36 | 52.3* | 0.5 | 79.5* | 0.2
O=C(CSCC(=O)N1CCCc2ccccc21)Nc1nc(-c2ccccc2)cs1 | -4.42 | / | / | / | /
Cc1cccc(NS(=O)(=O)c2ccc(Br)s2)n1 | 0.322 | 67.6* | 0.3 | 31.1 | 0.7
C/C=C(/C)C(=O)Nc1cccc(C2=NOC3(C2)C[C@@H](C(N)=O)N(C(=O)/C=C/CC)C3)c1 (stereo partly drawn) | 0.374 | / | / | / | /
COc1ccc(N/C(=C2\CCCC2=O)C2CCCCC2)cc1 | -1.39 | / | / | / | /
O=C(O)COc1ccc(Br)cc1/C=N/O | 0.544 | -24.3 | 1.2 | -22.4 | 1.2
CCCCc1ccc(NC(=O)C2CCCO2)cc1 (stereo not drawn) | -0.612 | 10.8 | 0.9 | 20.3 | 0.8
